Inconclusive results are not listed. Activity calls are given as the source filed them. Unless noted, calls come from the whole dose curve; as a rule, active = well fitted curve in the direction sought with a large enough effect; inconclusive = small, poorly fitted or top-dose-only effect, or another doubt; inactive = no such curve, though single readings can be large; an effect the other way counts as inactive or inconclusive.
Tests used:
[1] = biological target: ATP-dependent 6-phosphofructokinase (Trypanosoma brucei brucei) (UniProt O15648); experiment: qHTS Assay to Find Inhibitors of T. brucei phosphofructokinase: hit validation (AID 492961);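 note: luminescence reports ADP formed as PFK phosphorylates fructose-6-phosphate with ATP; % is set by controls: 0 for no effect and ±100 for the full control effect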
Outline: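 PFK 1.25 nM, F6P 0.5 mM, ATP 0.1 mM, MgCl2 5 mM, 0.1 M TEA pH 8.0, Tween20 0.01%, BSA 0.1%; 45 min RT. ADP-Glo two-step detection, luminescence. qHTS titration; curve fitting with curve-class categorization.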

[2] = S16 Schwann cell PMP22 intronic element firefly luciferase assay (AID 624032);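 note: plate controls were DMSO for no effect and PTC124 positive control mean for full effect; nearly all actives have a fitted effect of over 30% in size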
Outline: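 Rat S16 Schwann cells stably carrying a PMP22 intronic element-driven Fluc reporter were seeded overnight, then exposed to compounds for 24 h at 37 °C. Luminescence was normalized to PTC124 (positive control) and DMSO (0% activity).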

7G8 = experiment: qHTS profiling for inhibitors of Plasmodium falciparum proliferation (AID 504749); note: nearly all actives have a fitted effect of over 60% in size; note: potency is the fitted concentration of half-maximal effect; conditions: P. falciparum in erythrocytes, SYBR Green DNA, 72 h; series mostly up to 12.8 µM
Outline: (§1)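 Fluorescence of SYBR Green-bound parasite DNA, read at 485/535 nm, served as the growth measure. Infected erythrocytes were cultured with compound 72 h; artemisinin (0.29 uM) and DMSO wells defined the normalization range.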

AA1029 = experiment: as above; conditions: P. falciparum in erythrocytes, SYBR Green DNA, 72 h; series mostly up to 12.8 µM
Outline: as §1

CP194 = experiment: as above; conditions: P. falciparum in erythrocytes, SYBR Green DNA, 72 h; series mostly up to 12.8 µM
Outline: as §1

CP203 = experiment: as above; conditions: P. falciparum in erythrocytes, SYBR Green DNA, 72 h; series mostly up to 12.8 µM
Outline: as §1

CP215 = experiment: as above; conditions: P. falciparum in erythrocytes, SYBR Green DNA, 72 h; series mostly up to 12.8 µM
Outline: as §1

CP265 = experiment: as above; conditions: P. falciparum in erythrocytes, SYBR Green DNA, 72 h; series mostly up to 12.8 µM
Outline: as §1

CP291 = experiment: as above; conditions: P. falciparum in erythrocytes, SYBR Green DNA, 72 h; series mostly up to 12.8 µM
Outline: as §1

CP335 = experiment: as above; conditions: P. falciparum in erythrocytes, SYBR Green DNA, 72 h; series mostly up to 12.8 µM
Outline: as §1

DIV30 = experiment: as above; conditions: P. falciparum in erythrocytes, SYBR Green DNA, 72 h; series mostly up to 12.8 µM
Outline: as §1

P93_24 = experiment: as above; conditions: P. falciparum in erythrocytes, SYBR Green DNA, 72 h; series mostly up to 12.8 µM
Outline: as §1

P94_40 = experiment: as above; conditions: P. falciparum in erythrocytes, SYBR Green DNA, 72 h; series mostly up to 12.8 µM
Outline: as §1

PC26 = experiment: as above; conditions: P. falciparum in erythrocytes, SYBR Green DNA, 72 h; series mostly up to 12.8 µM
Outline: as §1

CP211 = experiment: as above; conditions: P. falciparum in erythrocytes, SYBR Green DNA, 72 h; series mostly up to 12.8 µM
Outline: as §1

[3] = biological target: Cytochrome P450 2C9 (Homo sapiens) (UniProt P11712); experiment: qHTS Assay for Inhibitors and Substrates of Cytochrome P450 2C9 (AID 883); note: nearly all actives have a fitted effect of over 60% in size; note: potency is the fitted concentration of half-maximal effect; for activity change, negative = inhibition: % is set by controls: 0 for no effect and ±100 for the full control effect
Outline: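 Human CYP2C9 (10nM) hydroxylated Luciferin-H (100uM, at its KM) to luciferin in 25mM KPO4. Compound was preincubated 10 min at 37C, then NADPH regeneration started a 60 min reaction at 37C. Luminescence was read after detection reagent, normalized to 57uM sulphaphenazole.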

[4] = biological target: Cytochrome P450 3A4 (Homo sapiens) (UniProt P08684); experiment: qHTS Assay for Inhibitors and Substrates of Cytochrome P450 3A4 (AID 884); note: % is set by controls: 0 for no effect and ±100 for the full control effect; nearly all actives have a fitted effect of over 50% in size
Outline: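 Luminescent readout of luciferin produced by CYP3A4 (20 nM) dealkylation of Luciferin-PPXE, 25 uM (its KM). NADPH-driven reaction ran 60 min at RT after 10 min compound preincubation; data scaled to 57 uM ketoconazole as 100% inhibition.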

[5] = biological target: Cytochrome P450 2D6 (Homo sapiens) (UniProt P10635); experiment: qHTS Assay for Inhibitors and Substrates of Cytochrome P450 2D6 (AID 891); note: nearly all actives have a fitted effect of over 60% in size; note: potency is the fitted concentration of half-maximal effect;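 for activity change, negative = inhibition: luciferin methyl ether substrate demethylated by CYP2D6 with NADPH regeneration; % is set by controls: 0 for no effect and ±100 for the full control effect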
Outline: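 Luminescent read-out of luciferin formed by 5 nM human CYP2D6 demethylating 30 uM Luciferin-ME EGE (Km level) over 60 min at room temperature after NADPH regeneration addition. Data normalized to full inhibition by 1.43 uM quinidine.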

[6] = biological target: Cytochrome P450 3A4 (Homo sapiens) (UniProt P08684); experiment: qHTS Assay for Activators of Cytochrome P450 3A4 (AID 885); note: nearly all actives have a fitted effect of over 65% in size
Outline: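 Luminescent readout of luciferin formed from 25 uM Luciferin-PPXE (KM level) by 20 nM CYP3A4 in 200 mM KPO4, with 60 min NADPH-driven reaction at room temperature after 10 min compound exposure. Ketoconazole (57 uM) defined 100% inhibition.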

[7] = qHTS Assay for Identification of Small Molecule Agonists for Hypoxia Response Element Signaling Pathway (AID 914; active = well fitted activation curve with a large enough effect in the signal ratio, with a control signal flat, not every such curve was filed as active; the % refers to the signal ratio; note: potency is the fitted concentration of half-maximal effect; for activation: % of control where 0% means no effect); conditions: ME-180 (cervical carcinoma) HRE-bla reporter, beta-lactamase ratio, CoCl2, 17 h; activation: hits give high values
Outline: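 A beta-lactamase reporter under hypoxia response element control in ME-180 cells served as the system. Compound titrations plus EC50 CoCl2 ran 17 h at 37 degrees Celsius; AC50 values were fitted from %Activity.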

Chain of ATP-dependent 6-phosphofructokinase (Trypanosoma brucei brucei) (O15648 whole entry, looked up): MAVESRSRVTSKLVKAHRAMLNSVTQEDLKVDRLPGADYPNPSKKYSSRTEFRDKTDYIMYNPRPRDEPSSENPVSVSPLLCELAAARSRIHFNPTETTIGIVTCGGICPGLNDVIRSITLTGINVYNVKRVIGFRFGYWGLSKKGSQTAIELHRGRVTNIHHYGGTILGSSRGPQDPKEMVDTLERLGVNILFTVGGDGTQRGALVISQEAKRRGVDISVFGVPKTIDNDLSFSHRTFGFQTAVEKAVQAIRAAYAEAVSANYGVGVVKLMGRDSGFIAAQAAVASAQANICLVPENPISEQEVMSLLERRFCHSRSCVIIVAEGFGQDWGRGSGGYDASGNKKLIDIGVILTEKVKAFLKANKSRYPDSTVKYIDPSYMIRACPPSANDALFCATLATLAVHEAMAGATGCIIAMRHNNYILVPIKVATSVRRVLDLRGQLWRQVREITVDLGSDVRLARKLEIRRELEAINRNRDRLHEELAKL
Chain of Cytochrome P450 2D6 (Homo sapiens) (P10635 whole entry, looked up): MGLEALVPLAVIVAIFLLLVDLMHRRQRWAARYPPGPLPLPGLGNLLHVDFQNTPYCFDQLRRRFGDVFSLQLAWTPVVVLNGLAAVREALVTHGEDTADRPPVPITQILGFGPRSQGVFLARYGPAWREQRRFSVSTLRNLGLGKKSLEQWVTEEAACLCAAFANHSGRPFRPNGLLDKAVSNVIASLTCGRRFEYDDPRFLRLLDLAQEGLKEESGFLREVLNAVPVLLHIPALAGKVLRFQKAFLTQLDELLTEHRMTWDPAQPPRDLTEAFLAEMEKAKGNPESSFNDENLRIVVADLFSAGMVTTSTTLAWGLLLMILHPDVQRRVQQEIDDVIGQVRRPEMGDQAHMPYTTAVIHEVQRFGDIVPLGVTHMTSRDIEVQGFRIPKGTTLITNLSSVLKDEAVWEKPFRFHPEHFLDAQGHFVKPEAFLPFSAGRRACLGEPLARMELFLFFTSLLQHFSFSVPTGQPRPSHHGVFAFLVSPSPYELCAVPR
Chain of Cytochrome P450 2C9 (Homo sapiens) (P11712 whole entry, looked up): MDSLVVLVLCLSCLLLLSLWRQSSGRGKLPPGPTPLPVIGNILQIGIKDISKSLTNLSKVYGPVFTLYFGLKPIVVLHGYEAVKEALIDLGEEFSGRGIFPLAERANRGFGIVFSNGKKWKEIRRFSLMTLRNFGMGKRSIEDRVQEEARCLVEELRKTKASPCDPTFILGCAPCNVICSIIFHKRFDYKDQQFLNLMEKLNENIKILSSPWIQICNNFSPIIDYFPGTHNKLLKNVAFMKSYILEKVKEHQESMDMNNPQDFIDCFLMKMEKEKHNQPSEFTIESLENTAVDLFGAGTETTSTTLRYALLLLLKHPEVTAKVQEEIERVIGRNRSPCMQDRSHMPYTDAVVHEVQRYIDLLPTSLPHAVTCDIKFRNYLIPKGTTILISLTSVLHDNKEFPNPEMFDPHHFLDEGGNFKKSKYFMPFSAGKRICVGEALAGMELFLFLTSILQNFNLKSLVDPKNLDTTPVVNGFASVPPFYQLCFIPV
Chain of Cytochrome P450 3A4 (Homo sapiens) (P08684 whole entry, looked up): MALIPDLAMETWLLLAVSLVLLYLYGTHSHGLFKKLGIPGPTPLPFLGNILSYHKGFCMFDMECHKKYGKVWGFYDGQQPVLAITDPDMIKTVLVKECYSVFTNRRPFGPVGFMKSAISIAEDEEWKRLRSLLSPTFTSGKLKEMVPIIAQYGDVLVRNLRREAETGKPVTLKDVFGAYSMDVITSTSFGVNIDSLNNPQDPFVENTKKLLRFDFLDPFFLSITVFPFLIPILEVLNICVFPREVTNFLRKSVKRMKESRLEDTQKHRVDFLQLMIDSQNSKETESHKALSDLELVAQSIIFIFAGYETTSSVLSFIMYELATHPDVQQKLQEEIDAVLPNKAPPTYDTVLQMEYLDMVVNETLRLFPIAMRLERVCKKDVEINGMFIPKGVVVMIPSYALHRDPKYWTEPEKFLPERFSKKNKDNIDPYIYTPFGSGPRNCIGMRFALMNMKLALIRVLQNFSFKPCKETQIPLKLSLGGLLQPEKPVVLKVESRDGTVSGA

CC(C)NC[C@H]1CCc2cc(CO)c([N+](=O)[O-])cc2N1
inactive: outcome [1] | Potency [2] | Potency (7G8) | Potency (AA1029) | Potency (CP194) | Potency (CP203) | Potency (CP215) | Potency (CP265) | Potency (CP291) | Potency (CP335) | Potency (DIV30) | Potency (P93_24) | Potency (P94_40) | Potency (PC26)

NS(=O)(=O)c1cc2c(cc1Cl)N[C@@H](C(Cl)Cl)NS2(=O)=O
inactive: outcome [1] | Potency [2] | Potency (7G8) | Potency (AA1029) | Potency (CP194) | Potency (CP203) | Potency (CP211) | Potency (CP215) | Potency (CP265) | Potency (CP291) | Potency (CP335) | Potency (DIV30) | Potency (P93_24) | Potency (P94_40) | Potency (PC26)

Nc1ncnc2c1ncn2[C@@H]1O[C@H](COP(=O)(O)O)[C@@H](O)[C@@H]1O
inactive: Potency [3] | Potency [4] | Potency [5]

CC1(C)O[C@H]2C[C@@H]3[C@H]4CCC5=CC(=O)CC[C@@]5(C)[C@]4(F)[C@@H](O)C[C@@]3(C)[C@@]2(C(=O)CCl)O1
inactive: outcome [1]
active: Potency (7G8) 1580 nM | Potency (AA1029) 2820 nM | Potency (CP265) 3980 nM | Potency (DIV30) 5730 nM | Potency (P93_24) 3550 nM | Potency (P94_40) 3160 nM | Potency (PC26) 6420 nM

C1CCC(C(C[C@@H]2CCCCN2)C2CCCCC2)CC1
active: Potency [5] 501 nM

CCN(CC)CCOC(=O)[C@@H](c1ccccc1)C1CCCCC1
inactive: Potency [6]
active: Potency [5] 631 nM

CCN(CC)[C@@H](C)CN1c2ccccc2Sc2ccccc21
active: Potency [5] 158 nM
inactive: Potency (CP211) | Potency (CP215) | Potency (DIV30)

CO[C@]1(NC(=O)[C@H](C(=O)O)c2ccc(O)cc2)C(=O)N2C(C(=O)O)=C(CSc3nnnn3C)CO[C@H]21
inactive: outcome [1] | Potency [2] | Potency (7G8) | Potency (AA1029) | Potency (CP194) | Potency (CP203) | Potency (CP211) | Potency (CP215) | Potency (CP265) | Potency (CP291) | Potency (CP335) | Potency (DIV30) | Potency (P93_24) | Potency (P94_40) | Potency (PC26)

Cc1ccc(S(=O)(=O)NC(=O)NN2C[C@H]3CCC[C@@H]3C2)cc1
inactive: outcome [1] | Potency (7G8) | Potency (AA1029) | Potency (CP194) | Potency (CP203) | Potency (CP211) | Potency (CP215) | Potency (CP265) | Potency (CP291) | Potency (CP335) | Potency (P93_24) | Potency (P94_40) | Potency (PC26)

CC=C(/C(=C/C)c1ccc(O)cc1)c1ccc(O)cc1
inactive: Potency [6] | outcome [1] | Potency [2] | Potency (7G8) | Potency (AA1029) | Potency (CP194) | Potency (CP203) | Potency (CP211) | Potency (CP215) | Potency (CP265) | Potency (CP291) | Potency (CP335) | Potency (DIV30) | Potency (P93_24) | Potency (P94_40) | Potency (PC26)
active: Potency [3] 794 nM

CCCC[C@H](CC)CN1CN(C[C@@H](CC)CCCC)CC(C)(N)C1
active: Potency [5] 1260 nM
inactive: outcome [1] | Potency (AA1029) | Potency (CP194) | Potency (CP203) | Potency (CP211) | Potency (CP215) | Potency (CP265) | Potency (CP291) | Potency (CP335) | Potency (DIV30) | Potency (P93_24) | Potency (P94_40) | Potency (PC26)

FC(F)(F)c1ccccc1-c1ccc2ncnc(NC3CCNCC3)c2c1
inactive: activity change, negative = inhibition [3] 12.9% [at 2.29 µM] | activation [7] -6.93%

CN1CCCN([C@@H](c2ccccc2)c2ccc(Cl)cc2)CC1
active: Potency [5] 251 nM

C[C@@H](Cc1cccc(C(F)(F)F)c1)NCCOC(=O)c1ccccc1
active: Potency [5] 15.8 nM
inactive: Potency [3]

C[N+]12CCC(CC1)[C@@H](OC(=O)C(O)(c1ccccc1)c1ccccc1)C2
inactive: Potency [2] | Potency (7G8) | Potency (AA1029) | Potency (CP265) | Potency (CP335) | Potency (P93_24) | Potency (P94_40)

NS(=O)(=O)c1cc2c(cc1C(F)(F)F)N[C@H](Cc1ccccc1)NS2(=O)=O
inactive: Potency [6] | outcome [1] | Potency [2] | Potency (7G8) | Potency (AA1029) | Potency (CP194) | Potency (CP203) | Potency (CP211) | Potency (CP215) | Potency (CP265) | Potency (CP291) | Potency (CP335) | Potency (DIV30) | Potency (P93_24) | Potency (P94_40) | Potency (PC26)

CCC(=O)[C@@]1(C)[C@H](C)C[C@@H]2[C@@H]3CCC4=CC(=O)C=C[C@@]4(C)[C@H]3[C@H](O)C[C@]21C
inactive: Potency [2] | Potency (AA1029) | Potency (CP194) | Potency (CP203) | Potency (CP211) | Potency (CP215) | Potency (CP265) | Potency (CP291) | Potency (DIV30) | Potency (P94_40) | Potency (PC26)
active: Potency (7G8) 2000 nM

C=C(C)[C@H]1CC[C@]2(CO)CC[C@]3(C)[C@@H](CC[C@H]4[C@@]5(C)CC[C@@H](O)C(C)(C)[C@@H]5CC[C@@]43C)[C@H]12
active: Potency [7] 1260 nM
